Pf growth 48h = Primary qHTS for delayed death inhibitors of the malarial parasite plastid, 48 hour incubation; P. falciparum luciferase growth in erythrocytes, 48 h; Potency, µM (series often up to 28.7 µM), for the others: at the highest dose activity change, negative = inhibition, actives largely listed as inhibitors; 5.9% of 310,000 active; AID 504832, 2011; note: potency is the fitted concentration of half-maximal effect; % is set by controls: 0 for no effect and ±100 for the full control effect
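Read-out is firefly luciferase luminescence from an integrated reporter in P. falciparum, so falling signal marks reduced parasite growth. Infected erythrocytes were at 2% hematocrit and 0.1% parasitemia (final) in Albumax-supplemented RPMI 1640.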
CHX counter = Cycloheximide Counterscreen for Small Molecule Inhibitors of Shiga Toxin; AID 2314, 2010; 12% of 300,000 active; max response, %; cell reporter, cycloheximide protein synthesis inhibition counterscreen; in the data active = max response mostly above about 13%, no sharp cut-off; inactive = mostly below about 14%; note: read at 38.3 µM for the half of the compounds with a filed dose; 0% is about no effect
Shiga inhibitor = A qHTS for Small Molecule Inhibitors of Shiga Toxin; AID 2315, 2010; Vero cells, Shiga toxin protein synthesis inhibition reporter; inhibition, % at 38.7 µM; 9.2% of 290,000 active; in the data active = inhibition mostly above about 28%, no sharp cut-off; inactive = mostly below about 43%; note: 0% is about no effect
NS1 inh = qHTS Assay for Inhibitors of Influenza NS1 Protein Function | Potency, µM (titrated, usually from 46.1 µM), for inactives: top-dose activity, positive = more growth | 0.4% of 270,000 active | AID 2326, 2010; calls by dose curve; note: potency is the fitted concentration of half-maximal effect; actives are rising curves; nearly all actives have a fitted effect of over 50% in size
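Recovery from NS1-induced slow growth read by OD600 in budding yeast switched to galactose assay medium (pH 6.0, -URA) at 1:100 dilution. Compound 23 nl per well; the matching strain lacking NS1 serves as control.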
Pf growth 96h = Primary qHTS for delayed death inhibitors of the malarial parasite plastid, 96 hour incubation. P. falciparum luciferase reporter growth, 96 h. Potency, µM (top dose mostly 28.7 µM), for the others: top-dose activity change, negative = inhibition, most hits filed as inhibitors. 6.9% of 320,000 active; note: potency is the fitted concentration of half-maximal effect; % is set by controls: 0 for no effect and ±100 for the full control effect
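P. falciparum expressing integrated firefly luciferase grown in erythrocytes (2% hematocrit, 0.05% parasitemia final) with compounds for 96 hours at 37 C, 5% CO2. Growth inhibition read as loss of luminescence after adding luciferase detection reagent.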
NS1 inh valid = Assay for Inhibitors of Influenza NS1 Protein Function: Hit Validation; shares compounds with NS1 inh; influenza NS1 function cell assay, 15-point titration; activity change, negative = inhibition, % at 32.9 µM; 1,400 tested, under 10 active; calls by dose curve; note: 0% is about no effect
Flu PR8 replic = Assay for Inhibitors of Influenza NS1 Protein Function: Influenza virus replication assay in MDCK cells infected with virus A/PR/8/34 | virus titer (log TCID50), log10 TCID50 at 5 µM | shares compounds with NS1 inh | AID 504647, 2011 | 30% of 95 active | MDCK infected influenza A/PR/8/34, virus titer TCID50; hits give low values; call rule not given here
Starred values were filed as active, the others as inactive; [ ] = remark or other dose. In the library only some 21% were active in any assay of this set; here they are far more common. Unless noted, calls come from the whole dose curve; as a rule, active = well fitted inhibition curve with a large enough effect; inconclusive = small, poorly fitted or top-dose-only effect, or another doubt; inactive = no such curve, though single readings can be large or run the other way.

Screening CCc1cc(=O)oc2cc(C)cc(OCC(=O)N[C@@H](CSCc3ccccc3)C(=O)O)c12 returned Pf growth 48h inconclusive, CHX counter -2.1, Shiga inhibitor 18.9, NS1 inh 10µM*, Pf growth 96h -14.9%, NS1 inh valid 24.9 and Flu PR8 replic 7.33*.
Screening CCOCCCNC(=O)C(NC(=O)CC1NC(=O)NC1=O)c1ccc(Cl)cc1 (configuration not stated) returned Pf growth 48h 1.6%, CHX counter -6.6, Shiga inhibitor 11.0, NS1 inh 0.891µM*, Pf growth 96h 37.8% and NS1 inh valid -17.3.
For Cc1ccc(SCC(=O)Nc2ccc3c(c2)C(=O)N(C)C3=O)cc1 the results were Pf growth 48h 40.0%, CHX counter 0.7, Shiga inhibitor -0.7, NS1 inh 2.51µM*, Pf growth 96h 72.2% and NS1 inh valid 13.0.
`CC(C)c1nnc(NC(=O)C2CCN(S(=O)(=O)c3ccc(-n4cnnn4)cc3)CC2)s1` gave Pf growth 48h -1.9%, CHX counter 2.5, Shiga inhibitor -10.8 and Pf growth 96h inconclusive.
For Cc1cc2nnc(SCC(=O)Nc3cc(S(=O)(=O)N4CCOCC4)ccc3Cl)n2c2ccccc12 the results were Pf growth 48h 5.22µM*, CHX counter -1.0, Shiga inhibitor -6.7, NS1 inh 10µM*, Pf growth 96h 7.38µM* and NS1 inh valid 19.3.
Screening COc1ccc(-c2c(C)oc3c(CN4CCCCC4C)c(O)ccc3c2=O)cc1 (configuration not stated) returned Pf growth 48h inconclusive, CHX counter -4.7, Shiga inhibitor 4.1, NS1 inh -3.1% and Pf growth 96h inconclusive.
CCOC(=O)C1=C(C)NC2=C(C(=O)CCC2)C1c1cn(Cc2ccc(Cl)cc2Cl)nc1-c1ccccc1 (configuration not stated) was read as Pf growth 48h 0.117µM*, CHX counter 14.8, Shiga inhibitor -7.4, NS1 inh inconclusive, Pf growth 96h 0.738µM*, NS1 inh valid 2.1 and Flu PR8 replic 8.
COc1ccc(NC(=O)Nc2cccs2)cc1OC was read as CHX counter 13.2, Shiga inhibitor 36.8, NS1 inh inconclusive, Pf growth 96h 34.8% and NS1 inh valid 18.3.
For O=C(CN(C(=O)c1csnn1)c1ccc(F)c(Cl)c1)NCc1ccc(F)cc1 the results were Pf growth 48h inconclusive, CHX counter 0.4, Shiga inhibitor 24.6, NS1 inh -2.4% and Pf growth 96h inconclusive.
Screening COc1ccc2c(c1)CCC/C2=N\Nc1nc(C(=O)NN)cs1 returned Pf growth 48h 10.4µM*, CHX counter 46.1*, Shiga inhibitor 75.8*, NS1 inh 8.91µM*, Pf growth 96h inconclusive and NS1 inh valid 0.8.
Cc1ccc(S(=O)(=O)Nc2ccccc2C(=O)OC(C)C(=O)Nc2ccc3ccccc3c2)cc1[N+](=O)[O-] (configuration not stated) was read as Pf growth 48h -9.9%, CHX counter 1.6, Shiga inhibitor 12.5, NS1 inh 4.47µM*, Pf growth 96h inconclusive and NS1 inh valid -10.2.
For CN(C)c1ccc(-c2ccc([C@H]3[C@@H]4C=CCC[C@@]4(C)C(=O)N3Cc3ccccc3)c(F)c2)cc1 the results were Pf growth 48h 9.28µM*, CHX counter 12.0, Shiga inhibitor -3.8, NS1 inh 5.62µM*, Pf growth 96h inconclusive and NS1 inh valid -27.4.
Screening CC(C1CC1)N(C(=O)NC1CCS(=O)(=O)C1)c1ccccc1 (configuration not stated) returned Pf growth 48h -2.5%, CHX counter -0.5, Shiga inhibitor -2.5, NS1 inh inconclusive, Pf growth 96h -7.9%[5.75 µM] and NS1 inh valid 8.7.
O=C(C1=C(O)C(=O)N(CCN2CCOCC2)C1c1cccc([N+](=O)[O-])c1)c1cccs1 (configuration not stated) was read as Pf growth 48h 16.1%, CHX counter -6.4, Shiga inhibitor -4.8, NS1 inh 3.4% and Pf growth 96h 11.9%.
For Cc1c(C(=O)Nc2cccc(Cl)c2)oc2ccc(S(=O)(=O)N3CCC4(CC3)OCCO4)cc12 the results were Pf growth 48h 0.0%, CHX counter -0.3, Shiga inhibitor 18.4, NS1 inh 11.2µM*, Pf growth 96h 11.9% and NS1 inh valid -19.1.
For O=C1CN(C(=O)c2ccc(Br)o2)C(c2ccccc2)c2cc(Br)ccc2N1 (configuration not stated) the results were CHX counter 8.1, Shiga inhibitor 17.6, NS1 inh 11.2µM*, Pf growth 96h 5.86µM* and NS1 inh valid -10.4.
`Cc1cc(C)cc(OCC(=O)OC(C)C(=O)Nc2c(C)n(C)n(-c3ccccc3)c2=O)c1` (configuration not stated) gave Pf growth 48h 16.4% and Pf growth 96h 1.2%.
For CCOCCCNC(=O)C(NC(=O)c1ccc(NC(C)=O)cc1)c1ccc(Cl)cc1 (configuration not stated) the results were Pf growth 48h 6.4%, CHX counter 1.3, Shiga inhibitor -12.7, NS1 inh 0.4% and Pf growth 96h inconclusive.
`O=C(O)CC(CC(=O)Nc1ccc(-n2ccc(C(F)(F)F)n2)cc1)c1ccccc1` (configuration not stated) gave Pf growth 48h inconclusive, CHX counter -3.3, Shiga inhibitor 2.9, NS1 inh inconclusive, Pf growth 96h 48.8% and NS1 inh valid -5.3.
For Cc1cc2cc(CNC(=O)c3ccc(C)c([N+](=O)[O-])c3)ccc2[nH]1 the results were Pf growth 48h 12.6%, CHX counter 8.4, Shiga inhibitor -42.2, NS1 inh 8.91µM*, Pf growth 96h -0.8% and NS1 inh valid -23.0.
`CCOC(=O)c1cc2c(N)c(C(=O)c3ccc(Br)cc3)sc2[nH]c1=O` gave Pf growth 48h 15.4%, CHX counter 5.5, Shiga inhibitor -11.8, NS1 inh 3.0% and Pf growth 96h 34.8%.
Screening CCOc1cc(-c2c(C#N)c(=O)[nH]c3c2c(C)nn3-c2ccc(F)cc2)ccc1O returned Pf growth 48h -6.0%, CHX counter 5.0, Shiga inhibitor -9.5, NS1 inh 7.94µM*, Pf growth 96h -3.4%[5.75 µM], NS1 inh valid 25.7 and Flu PR8 replic 4*.
For COc1ccc(-c2cc(C(F)F)n3ncc(C(=O)Nc4c(C)n(C)n(-c5ccccc5)c4=O)c3n2)cc1 the results were Pf growth 48h inconclusive, CHX counter -2.1, Shiga inhibitor -9.7, NS1 inh 6.2% and Pf growth 96h 18.2%.
